From PubChem BioAssay (NCI)
The panel holds about 83,000 compounds, 20% with a hit somewhere; the sample as a whole holds those more often.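 For each line, cells grew in 96-well plates with the test compound present at a single concentration for 48 hours.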 Unmarked numbers belong to inactive results. The source made the active and inactive calls. Rule for the calls: active = growth percent below 10; inactive = the rest.

Tests used:
Assay in all cases: NCI-60 one-dose screen, 48 h (100 = growth as untreated, 0 = no growth, -100 = all killed)
Conditions in all cases: 10 µM unless noted
NCI-H23 lung = test system: NCI-H23 lung
NCI-H226 lung = test system: NCI-H226 lung
NCI-H322M lung = test system: NCI-H322M lung
HOP-62 NSCLC = test system: HOP-62 NSCLC
NCI-H460 lung = test system: NCI-H460 lung
HOP-92 NSCLC = test system: HOP-92 NSCLC
NCI-H522 lung = test system: NCI-H522 lung
A549/ATCC NSCLC = test system: A549/ATCC NSCLC
786-0 renal = test system: 786-0 renal
COLO 205 colon = test system: COLO 205 colon

For `COc1ccc(C2C(C#N)=C(/N=C/c3ccc(Cl)cc3)Oc3c2sc2c(C)cccc32)cc1` (stereo not given), the growth (NCI-H23 lung) was 26.2%, the growth (NCI-H226 lung) was 45.4% and the growth (NCI-H322M lung) was 44.2%. The growth (HOP-62 NSCLC) was 29.8%, the growth (NCI-H460 lung) was 10.1% and the growth (HOP-92 NSCLC) was 30.5%. For the same compound, the growth (NCI-H522 lung) was -40.8% (active), the growth (A549/ATCC NSCLC) was 34.2% and the growth (786-0 renal) was 39.2%. For the same compound, the growth (COLO 205 colon) was -22.3% (active).
`O=C1Nc2ccccc2/C1=N\c1nnc(-c2ccccc2)o1` gave a growth (NCI-H23 lung) of 91.8%, a growth (NCI-H226 lung) of 88.7% and a growth (NCI-H322M lung) of 86.8%. It also gave a growth (HOP-62 NSCLC) of 82.6%, a growth (NCI-H460 lung) of 99.2% and a growth (HOP-92 NSCLC) of 72.2%. The growth (NCI-H522 lung) was 88.4%, the growth (A549/ATCC NSCLC) was 103% and the growth (786-0 renal) was 108%. The growth (COLO 205 colon) was 107%.
`Brc1ccc(-c2cc(-c3ccc4c(c3)OC=CO4)n[nH]2)s1` gave a growth (NCI-H23 lung) of 87.4%, a growth (NCI-H226 lung) of 95.1% and a growth (NCI-H322M lung) of 96.2%. The growth (HOP-62 NSCLC) was 82%, the growth (NCI-H460 lung) was 96.4% and the growth (HOP-92 NSCLC) was 99.7%. The growth (NCI-H522 lung) was 73.8%, the growth (A549/ATCC NSCLC) was 89.9% and the growth (786-0 renal) was 104%. For the same compound, the growth (COLO 205 colon) was 97.1%.
Compound `COc1cc(-c2nc(-c3ccccc3)[nH]c2-c2ccnc(NCCCNS(=O)(=O)c3cccc(F)c3)n2)ccc1F` has a growth (NCI-H23 lung) of 101%, a growth (NCI-H226 lung) of 83.9% and a growth (NCI-H322M lung) of 102%. The growth (HOP-62 NSCLC) was 130%, the growth (NCI-H460 lung) was 94.2% and the growth (HOP-92 NSCLC) was 134%. The growth (NCI-H522 lung) was 85.4%, the growth (A549/ATCC NSCLC) was 87.1% and the growth (786-0 renal) was 98.4%. For the same compound, the growth (COLO 205 colon) was 93%.
Work on `O=S(=O)(Oc1ccc(-c2cn3ccoc3n2)cc1)c1cccc(C(F)(F)F)c1` yielded a growth (NCI-H23 lung) of 98%, a growth (NCI-H226 lung) of 93.5% and a growth (NCI-H322M lung) of 102%. For the same compound, the growth (HOP-62 NSCLC) was 104%, the growth (NCI-H460 lung) was 104% and the growth (HOP-92 NSCLC) was 91.7%. The growth (NCI-H522 lung) was 90.3%, the growth (A549/ATCC NSCLC) was 99.6% and the growth (786-0 renal) was 99.9%. It also gave a growth (COLO 205 colon) of 115%.
Compound `C=C1CCc2nc(SCC(=O)O)ccc2N1` has a growth (NCI-H23 lung) of 95.6%, a growth (NCI-H226 lung) of 99% and a growth (NCI-H322M lung) of 105%. For the same compound, the growth (HOP-62 NSCLC) was 103%, the growth (NCI-H460 lung) was 102% and the growth (HOP-92 NSCLC) was 120%. The growth (NCI-H522 lung) was 96.7%, the growth (A549/ATCC NSCLC) was 108% and the growth (786-0 renal) was 106%. The growth (COLO 205 colon) was 107%.
With `CCOC(=O)c1c(NCC(=O)Nc2cccc([N+](=O)[O-])c2)sc(C(C)=O)c1C` the growth (NCI-H23 lung) was -40.7% (active), the growth (NCI-H226 lung) was -61.3% (active) and the growth (NCI-H322M lung) was 95%. For the same compound, the growth (HOP-62 NSCLC) was 7.61% (active), the growth (NCI-H460 lung) was -29% (active) and the growth (HOP-92 NSCLC) was -24.7% (active). For the same compound, the growth (NCI-H522 lung) was -32% (active), the growth (A549/ATCC NSCLC) was -13.5% (active) and the growth (786-0 renal) was -15% (active). For the same compound, the growth (COLO 205 colon) was -42.9% (active).
Work on `CCN(CC)CCOc1ccc(C(=C(c2ccccc2)C2CCCC2)c2ccc(OCCN(CC)CC)cc2)cc1` yielded a growth (NCI-H23 lung) of 16.7%, a growth (NCI-H226 lung) of 12.8% and a growth (NCI-H322M lung) of 59.5%. For the same compound, the growth (HOP-62 NSCLC) was 50.2%, the growth (NCI-H460 lung) was 17.2% and the growth (HOP-92 NSCLC) was -30.8% (active). For the same compound, the growth (NCI-H522 lung) was 2.43% (active), the growth (A549/ATCC NSCLC) was 37.4% and the growth (786-0 renal) was 62.6%. The growth (COLO 205 colon) was -83.9% (active).
For `Cc1ccc(-c2csc(N/N=C/c3cccs3)n2)cc1`, the growth (NCI-H23 lung) was 79.4%, the growth (NCI-H226 lung) was 70.1% and the growth (NCI-H322M lung) was 97%. For the same compound, the growth (HOP-62 NSCLC) was 95.3%, the growth (NCI-H460 lung) was 99.4% and the growth (HOP-92 NSCLC) was 87.3%. It also gave a growth (NCI-H522 lung) of 73.3%, a growth (A549/ATCC NSCLC) of 84.2% and a growth (786-0 renal) of 97.5%. It also gave a growth (COLO 205 colon) of 115%.
In the case of `COc1ccccc1/C=C1\Oc2ccc(O)c(O)c2C1=O`, the growth (NCI-H23 lung) is reported as 93.2%, the growth (NCI-H226 lung) is reported as 110% and the growth (NCI-H322M lung) is reported as 102%. For the same compound, the growth (HOP-62 NSCLC) was 99.9%, the growth (NCI-H460 lung) was 101% and the growth (HOP-92 NSCLC) was 103%. For the same compound, the growth (NCI-H522 lung) was 89.1%, the growth (A549/ATCC NSCLC) was 101% and the growth (786-0 renal) was 94.1%. The growth (COLO 205 colon) was 116%.
`C#CCOc1ccccc1/C=N/Nc1nc(-c2ccc(Cl)cc2)cs1` was tested, and the growth (NCI-H23 lung) was 83.3%, the growth (NCI-H226 lung) was 82.8% and the growth (NCI-H322M lung) was 90.6%. The growth (HOP-62 NSCLC) was 96%, the growth (NCI-H460 lung) was 97.7% and the growth (HOP-92 NSCLC) was 88.2%. The growth (NCI-H522 lung) was 87.8%, the growth (A549/ATCC NSCLC) was 101% and the growth (786-0 renal) was 102%. It also gave a growth (COLO 205 colon) of 109%.
In the case of `NC1C2CCC1CN(c1cnc(C(=O)Nc3cc(F)cc4cccnc34)cn1)C2` (stereo not given), the growth (NCI-H23 lung) is reported as 75.1%, the growth (NCI-H226 lung) is reported as 75.7% and the growth (NCI-H322M lung) is reported as 84.3%. For the same compound, the growth (HOP-62 NSCLC) was 81.2%, the growth (NCI-H460 lung) was 68.1% and the growth (HOP-92 NSCLC) was 47.9%. The growth (NCI-H522 lung) was 72.3%, the growth (A549/ATCC NSCLC) was 68.6% and the growth (786-0 renal) was 67%. The growth (COLO 205 colon) was -0.393% (active).
With `CC(C)(C)OC(=O)Nc1ccc(-c2cccc(Oc3ccc4nnc(Cl)n4n3)c2)cc1` the growth (NCI-H23 lung) was 69.7%, the growth (NCI-H226 lung) was 66.4% and the growth (NCI-H322M lung) was 101%. It also gave a growth (HOP-62 NSCLC) of 104%, a growth (NCI-H460 lung) of 82.4% and a growth (HOP-92 NSCLC) of 42.3%. It also gave a growth (NCI-H522 lung) of 64.9%, a growth (A549/ATCC NSCLC) of 85.6% and a growth (786-0 renal) of 81.9%. It also gave a growth (COLO 205 colon) of 88.5%.
